Out of some 4,000 compounds screened, about 350 (8.8%) were called active.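 The calls were made as follows: active = calcium fluorescence ratio at least three times the spread of buffer wells, meaning a non-specific response in parental cells; inactive = the rest.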 Shown is part of a subset that was picked to be rich in actives.
Assay: calcium response in parental HEK293 cells, primary screen, counter-screen for MrgX1 agonist project, cell-based, Fluo-4 calcium flux, duplicate, agonist mode (AID 624115)
Settings: parental HEK293, Fluo-4 calcium fluorescence (FDSS), at 10 µM; stronger effect = higher value

SMILES | fluorescence ratio F(max-min)/F0
CCCCCn1c(=O)c(C(=O)NCc2ccccc2)c(O)c2ccccc21 | inactive
C=CCN1C(=O)C2(C(C(=O)OCC)=C(N)Oc3c2c(=O)oc2ccccc32)c2ccccc21 (stereo not given) | inactive
CCCCC(=O)N/N=C/c1c(O)n(CC)c(=S)n(CC)c1=O | 78.9 (active)
O=C(CCN1CCCCC1)NCC(=O)Nc1ccc(Br)cc1C(=O)c1ccccc1 | inactive
COc1ccc(S(=O)(=O)NCc2ccc(C(=O)N3CCC4(CC3)OCCO4)cc2)cc1 | inactive
